From the supplement of paper PMC10849652
The full data set covers some 8,800 targets. This sample favours those with a hit. About 0.5% of all pairs of compound and target were hits.

Columns and labels:
Assay in all cases: log2 fold change, soluble protein after heating vs DMSO (PISA); higher = thermal stabilisation; K562 lysate, 10 uM; active = over 0.2 and 3.5 SD of the protein, either way, in both replicates (recomputed)
[1] = compound: NCC(=O)Nc1ccc(-n2nc(C(F)(F)F)cc2-c2ccc3c(ccc4ccccc43)c2)cc1
Method in brief: (§1)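 The values are log-two fold changes in thermal stability compared with solvent controls and come from duplicates. They were obtained by TMTpro 16plex LC-MS/MS, with channel sums equalised, on the supernatant after 21,000xg for 90 min. That supernatant came from crude K562 extract at 1 mg/mL protein treated with 10 μM compound for 30 min, heated for 3 min across 48°C-58°C, pooled and brought to 0.5% NP-40 at 4°C.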

vorinostat = compound: O=C(CCCCCCC(=O)Nc1ccccc1)NO [vorinostat]
Method in brief: as §1

silmitasertib = compound: O=C(O)c1ccc2c(c1)nc(Nc1cccc(Cl)c1)c1ccncc12 [silmitasertib]
Method in brief: as §1

[2] = compound: O=C1NC(=O)C(c2cnc3ccccn23)=C1c1cn2c3c(cc(F)cc13)CN(C(=O)N1CCCCC1)CC2
Method in brief: as §1

entospletinib = compound: c1cn2cc(-c3ccc4cn[nH]c4c3)nc(Nc3ccc(N4CCOCC4)cc3)c2n1 [entospletinib]
Method in brief: as §1

Chain of UniProt P61923 (P61923 whole entry, looked up): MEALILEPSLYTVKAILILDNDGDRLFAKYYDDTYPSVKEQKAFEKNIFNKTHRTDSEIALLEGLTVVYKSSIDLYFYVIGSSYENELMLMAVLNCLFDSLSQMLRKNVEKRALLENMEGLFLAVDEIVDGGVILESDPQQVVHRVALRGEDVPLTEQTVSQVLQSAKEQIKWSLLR
Chain of UniProt Q13057 (Q13057 whole entry, looked up): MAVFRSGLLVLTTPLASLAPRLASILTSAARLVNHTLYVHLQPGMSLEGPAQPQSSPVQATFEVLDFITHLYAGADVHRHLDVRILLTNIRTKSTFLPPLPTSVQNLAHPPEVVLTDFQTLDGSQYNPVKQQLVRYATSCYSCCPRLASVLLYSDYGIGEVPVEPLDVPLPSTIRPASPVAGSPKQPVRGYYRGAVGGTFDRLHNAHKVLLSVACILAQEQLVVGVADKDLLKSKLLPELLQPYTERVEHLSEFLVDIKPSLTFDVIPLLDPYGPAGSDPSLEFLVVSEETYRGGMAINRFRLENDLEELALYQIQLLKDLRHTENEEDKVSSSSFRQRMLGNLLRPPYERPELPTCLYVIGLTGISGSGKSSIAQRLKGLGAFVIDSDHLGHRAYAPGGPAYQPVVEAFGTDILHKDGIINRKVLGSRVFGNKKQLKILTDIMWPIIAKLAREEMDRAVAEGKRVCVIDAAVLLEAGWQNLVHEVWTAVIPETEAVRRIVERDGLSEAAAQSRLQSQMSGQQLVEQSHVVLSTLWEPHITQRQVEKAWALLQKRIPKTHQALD
Chain of UniProt Q9Y600 (Q9Y600 whole entry, looked up): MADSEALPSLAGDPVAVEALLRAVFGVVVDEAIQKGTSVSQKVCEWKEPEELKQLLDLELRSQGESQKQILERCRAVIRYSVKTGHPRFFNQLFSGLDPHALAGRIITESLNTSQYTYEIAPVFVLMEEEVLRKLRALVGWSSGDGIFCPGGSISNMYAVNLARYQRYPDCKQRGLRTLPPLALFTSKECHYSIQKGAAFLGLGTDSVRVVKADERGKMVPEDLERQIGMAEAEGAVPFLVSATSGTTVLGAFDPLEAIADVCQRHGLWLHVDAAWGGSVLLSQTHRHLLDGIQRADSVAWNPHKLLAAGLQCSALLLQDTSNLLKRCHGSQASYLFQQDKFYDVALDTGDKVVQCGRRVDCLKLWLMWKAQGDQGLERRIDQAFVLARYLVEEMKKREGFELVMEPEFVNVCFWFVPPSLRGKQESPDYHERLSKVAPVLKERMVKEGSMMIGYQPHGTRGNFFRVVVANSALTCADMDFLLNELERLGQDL
Chain of UniProt Q7Z460 (Q7Z460 whole entry, looked up): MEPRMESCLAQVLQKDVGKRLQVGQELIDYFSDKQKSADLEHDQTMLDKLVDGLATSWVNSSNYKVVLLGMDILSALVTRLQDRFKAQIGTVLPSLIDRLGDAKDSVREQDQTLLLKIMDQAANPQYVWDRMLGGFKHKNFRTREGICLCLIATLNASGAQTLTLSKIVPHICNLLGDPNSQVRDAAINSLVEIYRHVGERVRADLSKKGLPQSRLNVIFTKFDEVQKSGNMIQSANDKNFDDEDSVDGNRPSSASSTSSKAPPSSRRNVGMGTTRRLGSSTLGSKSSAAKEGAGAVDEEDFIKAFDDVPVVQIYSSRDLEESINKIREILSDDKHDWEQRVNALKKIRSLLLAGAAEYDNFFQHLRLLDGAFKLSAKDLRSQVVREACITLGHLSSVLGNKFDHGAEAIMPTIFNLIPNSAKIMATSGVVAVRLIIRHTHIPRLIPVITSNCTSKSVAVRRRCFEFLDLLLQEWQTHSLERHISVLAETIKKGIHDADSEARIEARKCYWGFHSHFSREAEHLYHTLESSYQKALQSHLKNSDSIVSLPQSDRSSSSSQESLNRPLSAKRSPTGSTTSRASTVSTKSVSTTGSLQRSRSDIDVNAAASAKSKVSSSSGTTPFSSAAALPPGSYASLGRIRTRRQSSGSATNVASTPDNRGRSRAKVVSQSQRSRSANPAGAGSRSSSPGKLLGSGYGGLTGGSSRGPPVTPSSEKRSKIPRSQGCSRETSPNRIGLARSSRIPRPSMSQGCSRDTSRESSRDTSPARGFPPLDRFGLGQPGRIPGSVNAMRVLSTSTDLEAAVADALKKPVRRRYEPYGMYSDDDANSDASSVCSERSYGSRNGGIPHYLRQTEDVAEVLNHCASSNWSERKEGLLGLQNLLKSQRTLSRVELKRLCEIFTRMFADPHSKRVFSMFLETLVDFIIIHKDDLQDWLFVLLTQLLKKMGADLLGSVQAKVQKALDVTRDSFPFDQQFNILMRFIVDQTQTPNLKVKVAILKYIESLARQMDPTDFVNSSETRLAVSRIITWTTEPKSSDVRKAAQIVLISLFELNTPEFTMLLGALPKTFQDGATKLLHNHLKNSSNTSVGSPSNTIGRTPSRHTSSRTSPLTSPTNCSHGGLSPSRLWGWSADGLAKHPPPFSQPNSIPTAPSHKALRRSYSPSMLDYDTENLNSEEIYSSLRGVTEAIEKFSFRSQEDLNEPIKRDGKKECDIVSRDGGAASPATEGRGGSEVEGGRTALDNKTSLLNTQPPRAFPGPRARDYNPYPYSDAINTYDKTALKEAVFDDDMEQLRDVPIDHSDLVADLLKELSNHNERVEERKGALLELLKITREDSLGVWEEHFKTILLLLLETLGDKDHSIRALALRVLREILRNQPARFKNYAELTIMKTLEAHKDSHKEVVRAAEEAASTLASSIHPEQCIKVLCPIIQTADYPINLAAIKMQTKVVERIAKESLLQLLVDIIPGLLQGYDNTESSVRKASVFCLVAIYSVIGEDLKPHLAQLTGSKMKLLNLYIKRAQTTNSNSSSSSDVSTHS
Chain of UniProt Q9H467 (Q9H467 whole entry, looked up): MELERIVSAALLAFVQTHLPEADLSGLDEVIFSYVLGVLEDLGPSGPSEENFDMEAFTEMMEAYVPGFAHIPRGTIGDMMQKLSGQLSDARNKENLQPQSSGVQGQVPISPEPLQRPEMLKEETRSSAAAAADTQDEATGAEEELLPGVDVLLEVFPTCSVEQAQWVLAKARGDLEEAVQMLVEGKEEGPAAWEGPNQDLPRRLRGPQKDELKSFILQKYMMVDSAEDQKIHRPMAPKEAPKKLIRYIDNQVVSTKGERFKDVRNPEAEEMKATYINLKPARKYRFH
Chain of UniProt O75122 (O75122 whole entry, looked up): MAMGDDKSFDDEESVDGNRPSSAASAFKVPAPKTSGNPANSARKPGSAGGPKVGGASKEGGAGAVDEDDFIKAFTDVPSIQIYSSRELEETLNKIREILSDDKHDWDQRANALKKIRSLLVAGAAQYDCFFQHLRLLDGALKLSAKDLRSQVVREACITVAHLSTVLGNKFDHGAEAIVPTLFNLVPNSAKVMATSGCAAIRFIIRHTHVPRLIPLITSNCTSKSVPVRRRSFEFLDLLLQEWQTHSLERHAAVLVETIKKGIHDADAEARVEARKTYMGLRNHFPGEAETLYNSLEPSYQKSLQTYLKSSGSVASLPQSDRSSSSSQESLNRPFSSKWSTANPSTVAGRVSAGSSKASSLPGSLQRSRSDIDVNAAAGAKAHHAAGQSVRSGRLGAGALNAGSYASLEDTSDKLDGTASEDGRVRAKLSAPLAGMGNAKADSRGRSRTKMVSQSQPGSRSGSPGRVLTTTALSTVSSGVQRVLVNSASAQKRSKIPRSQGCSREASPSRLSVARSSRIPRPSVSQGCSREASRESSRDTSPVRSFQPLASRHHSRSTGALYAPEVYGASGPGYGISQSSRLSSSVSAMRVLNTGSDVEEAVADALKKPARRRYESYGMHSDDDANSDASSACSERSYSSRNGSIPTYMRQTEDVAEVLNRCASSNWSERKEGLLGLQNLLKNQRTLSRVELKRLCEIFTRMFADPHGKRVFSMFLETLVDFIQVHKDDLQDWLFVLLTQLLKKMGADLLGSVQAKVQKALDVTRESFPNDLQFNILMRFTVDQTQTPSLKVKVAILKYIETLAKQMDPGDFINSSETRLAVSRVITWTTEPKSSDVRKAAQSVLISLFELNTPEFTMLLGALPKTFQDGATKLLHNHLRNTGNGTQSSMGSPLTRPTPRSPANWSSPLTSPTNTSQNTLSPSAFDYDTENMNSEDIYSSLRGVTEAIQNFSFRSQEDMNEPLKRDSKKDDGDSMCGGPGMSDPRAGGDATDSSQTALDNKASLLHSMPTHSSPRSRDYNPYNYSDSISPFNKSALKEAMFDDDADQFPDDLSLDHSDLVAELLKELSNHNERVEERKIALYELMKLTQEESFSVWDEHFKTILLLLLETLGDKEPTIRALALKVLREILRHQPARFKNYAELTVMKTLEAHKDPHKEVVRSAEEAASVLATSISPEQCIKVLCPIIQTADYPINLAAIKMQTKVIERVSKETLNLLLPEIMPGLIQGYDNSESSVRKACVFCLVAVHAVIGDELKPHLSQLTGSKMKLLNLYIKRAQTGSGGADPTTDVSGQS
Chain of UniProt Q9H4E7 (Q9H4E7 whole entry, looked up): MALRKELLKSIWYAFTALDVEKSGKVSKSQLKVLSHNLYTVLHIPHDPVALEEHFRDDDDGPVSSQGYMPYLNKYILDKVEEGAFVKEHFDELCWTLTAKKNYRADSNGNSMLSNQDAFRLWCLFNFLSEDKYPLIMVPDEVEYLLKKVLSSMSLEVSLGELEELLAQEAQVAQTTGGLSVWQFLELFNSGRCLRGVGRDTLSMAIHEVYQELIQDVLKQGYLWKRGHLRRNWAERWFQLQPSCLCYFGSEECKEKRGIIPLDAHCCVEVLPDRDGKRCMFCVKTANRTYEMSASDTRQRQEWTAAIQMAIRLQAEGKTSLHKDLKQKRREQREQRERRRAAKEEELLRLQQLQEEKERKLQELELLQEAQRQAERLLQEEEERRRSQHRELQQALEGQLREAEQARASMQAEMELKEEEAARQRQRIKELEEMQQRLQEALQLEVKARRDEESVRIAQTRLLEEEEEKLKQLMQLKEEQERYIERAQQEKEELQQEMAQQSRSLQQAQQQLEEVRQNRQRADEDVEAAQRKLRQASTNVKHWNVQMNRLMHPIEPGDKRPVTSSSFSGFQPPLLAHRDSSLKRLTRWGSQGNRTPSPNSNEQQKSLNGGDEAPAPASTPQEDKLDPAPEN
Chain of UniProt Q8WXC6 (Q8WXC6 whole entry, looked up): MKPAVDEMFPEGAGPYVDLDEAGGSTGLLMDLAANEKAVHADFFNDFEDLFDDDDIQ

Row | Target | log2 fold change [1] | log2 fold change (vorinostat) | log2 fold change (silmitasertib) | log2 fold change [2] | log2 fold change (entospletinib)
1 | DARS (UniProt P14868) | 0.003 (inactive) | -0.327 (active) | 0.056 (inactive) | 0.019 (inactive) | 0.035 (inactive)
2 | CSDE1 isoform 4 (UniProt O75534) | -0.004 (inactive) | -0.33 (active) | 0.015 (inactive) | -0.009 (inactive) | 0.04 (inactive)
3 | COPZ1 isoform 4 (UniProt P61923) | -0.068 (inactive) | 0.188 (inactive) | -0.032 (inactive) | 0.163 (inactive) | -0.025 (inactive)
4 | DIAPH1 (UniProt H9KV28) | -0.002 (inactive) | 0.087 (inactive) | 0.084 (inactive) | -0.083 (inactive) | -0.113 (inactive)
5 | COTL1 (UniProt Q14019) | -0.03 (inactive) | 0.147 (inactive) | 0 (inactive) | -0.021 (inactive) | 0.023 (inactive)
6 | DEF6 (UniProt Q9H4E7) | 0.085 (inactive) | -0.416 (active) | 0.032 (inactive) | -0.045 (inactive) | 0.022 (inactive)
7 | CNNM2 (UniProt Q9H8M5) | 0.001 (inactive) | 0.068 (inactive) | 0.065 (inactive) | 0.051 (inactive) | -0.073 (inactive)
8 | DNAJC5 (UniProt Q9H3Z4) | 0.02 (inactive) | 0.101 (inactive) | -0.071 (inactive) | -0.03 (inactive) | 0.019 (inactive)
9 | CSNK2A2 (UniProt P19784) | 0.383 (inactive) | -0.105 (inactive) | 0.879 (active) | -0.008 (inactive) | 0.466 (inactive)
10 | CTPS2 (UniProt Q9NRF8) | 0.006 (inactive) | 0.327 (active) | 0.007 (inactive) | -0.034 (inactive) | 0.019 (inactive)
11 | CKM (UniProt P06732) | 0.003 (inactive) | -0.053 (inactive) | -0.025 (inactive) | -0.014 (inactive) | -0.026 (inactive)
12 | CNIH4 (UniProt Q9P003) | 0.09 (inactive) | 0.08 (inactive) | 0.055 (inactive) | 0.114 (inactive) | 0.038 (inactive)
13 | CLUH (UniProt O75153) | -0.011 (inactive) | 0.404 (active) | 0.071 (inactive) | 0.033 (inactive) | 0.01 (inactive)
14 | DHX32 (UniProt Q7L7V1) | -0.044 (inactive) | -0.351 (inactive) | 0.028 (inactive) | 0.097 (inactive) | -0.002 (inactive)
15 | DDR1 isoform 5 (UniProt Q08345) | – | – | – | -0.026 (inactive) | -0.153 (inactive)
16 | CHMP4A (UniProt H0YIN6) | – | – | – | 0.287 (inactive) | –
17 | CSAD isoform 3 (UniProt Q9Y600) | – | 0.031 (inactive) | 0.075 (inactive) | 0.039 (inactive) | –
18 | DAZAP1 (UniProt Q96EP5) | 0.032 (inactive) | -0.031 (inactive) | 0.014 (inactive) | 0.032 (inactive) | -0.001 (inactive)
19 | CUEDC2 (UniProt Q9H467) | -0.01 (inactive) | 0.151 (inactive) | -0.012 (inactive) | 0.003 (inactive) | 0.066 (inactive)
20 | CNOT2 (UniProt F8VRS8) | – | -0.056 (inactive) | 0.152 (inactive) | – | –
21 | CRLS1 (UniProt Q9UJA2) | – | -0.572 (active) | 0.172 (inactive) | 0.036 (inactive) | –
22 | CSNK2B (UniProt P67870) | 0.2 (inactive) | -0.016 (inactive) | 0.595 (active) | 0.023 (inactive) | 0.241 (inactive)
23 | CSDE1 isoform 3 (UniProt O75534) | – | – | – | -0.1 (inactive) | –
24 | CYP4V2 (UniProt Q6ZWL3) | – | 0.055 (inactive) | -0.038 (inactive) | 0.034 (inactive) | –

Row | Target | log2 fold change [1] | log2 fold change (vorinostat) | log2 fold change (silmitasertib) | log2 fold change [2] | log2 fold change (entospletinib)
25 | DESI2 (UniProt Q9BSY9) | 0.155 (inactive) | – | – | – | 0.116 (inactive)
26 | CSRP2 (UniProt Q16527) | – | – | – | 0.016 (inactive) | -0.132 (inactive)
27 | DDX4 (UniProt Q9NQI0) | 0.019 (inactive) | -0.213 (inactive) | 0.101 (inactive) | – | 0.011 (inactive)
28 | COASY isoform 2 (UniProt Q13057) | 0.018 (inactive) | -0.214 (active) | 0.075 (inactive) | 0.006 (inactive) | 0.019 (inactive)
29 | CLASP1 (UniProt Q7Z460) | 0.018 (inactive) | -0.317 (active) | -0.015 (inactive) | -0.022 (inactive) | 0.029 (inactive)
30 | DCUN1D4 isoform 3 (UniProt Q92564) | 0.066 (inactive) | 0.128 (inactive) | -0.031 (inactive) | -0.121 (inactive) | -0.096 (inactive)
31 | CSNK1D (UniProt P48730) | 0.002 (inactive) | – | – | -0.002 (inactive) | -0.076 (inactive)
32 | CLASP2 (UniProt O75122) | 0.052 (inactive) | – | – | 0.194 (inactive) | -0.073 (inactive)
33 | CINP isoform 3 (UniProt Q9BW66) | 0.084 (inactive) | – | – | 0.043 (inactive) | 0.009 (inactive)
34 | DALRD3 (UniProt Q5D0E6) | -0.17 (inactive) | -0.895 (active) | 0.074 (inactive) | – | -0.046 (inactive)
35 | DONSON (UniProt Q9NYP3) | – | -0.401 (active) | -0.123 (inactive) | 0.032 (inactive) | –
36 | DNM2 isoform 4 (UniProt P50570) | – | -0.826 (active) | 0.047 (inactive) | -0.014 (inactive) | -0.02 (inactive)
37 | CLIP1 isoform 2 (UniProt P30622) | – | 0.167 (inactive) | -0.035 (inactive) | 0.002 (inactive) | -0.151 (inactive)
38 | CSNK2A1 (UniProt P68400) | 0.15 (inactive) | 0.057 (inactive) | – | -0.046 (inactive) | 0.213 (inactive)
39 | DHRS13 (UniProt Q6UX07) | – | 1.11 (active) | 0.059 (inactive) | -0.001 (inactive) | –
40 | COL6A3 (UniProt P12111) | – | 0.273 (inactive) | 0.002 (inactive) | -0.093 (inactive) | –
41 | CLIP1, A0A3B3ITA2 | 0.136 (inactive) | – | – | 0.068 (inactive) | –
42 | CXCL14 (UniProt O95715) | 0.24 (inactive) | – | – | – | 0.033 (inactive)
43 | DCP2 (UniProt Q8IU60) | -0.02 (inactive) | -0.446 (active) | -0.033 (inactive) | 0.085 (inactive) | -0.001 (inactive)
44 | CNK3/IPCEF1 isoform 2 (UniProt G9CGD6) | -0.02 (inactive) | -0.279 (inactive) | 0.06 (inactive) | – | 0.008 (inactive)
45 | COPS9 (UniProt Q8WXC6) | – | 0.341 (inactive) | -0.139 (inactive) | – | –
46 | DDA1 (UniProt Q9BW61) | -0.024 (inactive) | -0.289 (active) | -0.006 (inactive) | 0.05 (inactive) | 0.054 (inactive)
47 | DHRS11 (UniProt Q6UWP2) | -0.006 (inactive) | -0.255 (active) | -0.014 (inactive) | 0.02 (inactive) | -0.011 (inactive)
48 | CPLX1 (UniProt O14810) | 0 (inactive) | – | – | – | 0.119 (inactive)
